# Test results as given in PubChem BioAssay.
# Values joined by “and” are separate entries in the source; they are usually repeats but may differ in a detail not shown here. Equal values may be shown once. Active and inactive are the calls of the source.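 The calls were made as follows: active = compounds whose cell count with miR-34 switched on is under 0.7 times the count with it off; inactive = the rest.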
# Assay: sensitizers of A549 cells to miR-34 induction, primary screen, imaging, A549 dox-inducible miR-34, nuclei and caspase counts (AID 1347080); also: test concentration not given here
# Conditions: A549 miR-34 inducible, Hoechst nuclei count, 48 h; stronger effect = lower value; cell number ratio, induced over uninduced
row,Compound,fold change
1,O=C(Cn1ccnc1[N+](=O)[O-])NCCO,0.871 (inactive) and 0.832 (inactive)
2,Cc1[nH]c(C)c(Cl)c(=O)c1Cl,0.869 (inactive) and 0.865 (inactive)
3,C[C@H]1COc2c(C3(N)CC3)c(F)cc3c(=O)c(C(=O)O)cn1c23,0.94 (inactive) and 0.878 (inactive)
4,CC(C)(O)c1ccccc1CC[C@@H](SCC1(CC(=O)O)CC1)c1cccc(/C=C/c2ccc3ccc(Cl)cc3n2)c1,0.896 (inactive)
5,CCN1CCN(c2cc3c(cc2F)c(=O)c(C(=O)O)cn3C2CC2)CC1,0.982 (inactive) and 0.836 (inactive) and 0.884 (inactive)
6,CCN1CC(CCN2CCOCC2)C(c2ccccc2)(c2ccccc2)C1=O (configuration not stated),0.947 (inactive) and 1 (inactive)
7,COC(=O)CCc1ccc(OCC(O)CNC(C)C)cc1 (configuration not stated),0.896 (inactive) and 0.841 (inactive) and 0.908 (inactive)
8,CC(=O)Nc1ccc(OCC(O)CNC(C)C)cc1 (configuration not stated),0.852 (inactive) and 0.959 (inactive)
9,Cc1ccc(C(=O)c2ccc(CC(=O)O)n2C)cc1,0.916 (inactive) and 0.846 (inactive) and 0.923 (inactive)
10,CN1CCN(c2c(F)cc3c(=O)c(C(=O)O)cn4c3c2SCC4)CC1,0.974 (inactive) and 0.992 (inactive) and 0.895 (inactive)
11,COc1cc(N)c(Cl)cc1C(=O)NC1CCN(Cc2ccccc2)CC1,0.86 (inactive)
12,O=C(O)P(=O)(O)O,0.897 (inactive) and 0.894 (inactive)
13,CCCCCCCCCCCCCCCCOP(=O)([O-])OCC[N+](C)(C)C,1 (inactive) and 0.955 (inactive)
14,CN(C)CCCSc1ccccc1NC(=O)/C=C/c1ccccc1,0.891 (inactive) and 1.14 (inactive)
15,CC(C)(C(=O)c1cccnc1)c1cccnc1,0.962 (inactive) and 0.83 (inactive) and 0.921 (inactive)
16,NC(=NCCCCCCN=C(N)/N=C(\N)Nc1ccc(Cl)cc1)/N=C(\N)Nc1ccc(Cl)cc1,0.918 (inactive) and 0.785 (inactive)

row,Compound,fold change
1,CC1(C)S[C@@H]2[C@H](NC(=O)[C@H](N)c3ccccc3)C(=O)N2[C@H]1C(=O)O,0.937 (inactive) and 0.929 (inactive) and 0.871 (inactive)
2,CC1CCc2cc(F)cc3c(=O)c(C(=O)O)cn1c23 (configuration not stated),0.911 (inactive) and 0.884 (inactive) and 0.854 (inactive)
3,CC1(C)O[C@@H]2C[C@H]3[C@@H]4CCC5=CC(=O)CC[C@]5(C)[C@@]4(F)[C@@H](O)C[C@]3(C)[C@]2(C(=O)CCl)O1,0.774 (inactive)
4,CCN(CC)C(=O)N1CCN(C)CC1,0.919 (inactive) and 0.923 (inactive) and 0.836 (inactive)
5,COc1ccc(C(=O)NCc2ccc(OCCN(C)C)cc2)cc1OC,0.832 (inactive) and 1.01 (inactive) and 0.841 (inactive)
6,CC(Oc1c(Cl)cccc1Cl)C1=NCCN1 (configuration not stated),0.89 (inactive) and 0.878 (inactive) and 0.898 (inactive)
7,CN1CCCCC1CCN1c2ccccc2Sc2ccc(S(C)=O)cc21 (configuration not stated),0.812 (inactive) and 0.898 (inactive) and 0.879 (inactive)
8,CN1C(C)(C)CCCC1(C)C,0.888 (inactive)
9,CN(CCCN1c2ccccc2CCc2ccccc21)CC(=O)c1ccc(Cl)cc1,0.782 (inactive) and 0.894 (inactive)
10,CCOC(=O)C1=C(C)NC(C)=C(C(=O)OCC)C1c1ccccc1/C=C/C(=O)OC(C)(C)C,0.814 (inactive)
11,CC(C(=O)O)c1ccc(C(=O)c2cccs2)cc1 (configuration not stated),0.842 (inactive) and 0.947 (inactive) and 0.9 (inactive)
12,NC(N)=Nc1nc(CSCC/C(N)=N/S(N)(=O)=O)cs1,0.977 (inactive) and 0.894 (inactive) and 0.942 (inactive)
13,CC(=O)Nc1ccc(CC(=O)O)cc1,0.951 (inactive)
14,CC(=O)OC/C=C(C)/C=C/C=C(C)/C=C/C1=C(C)CCCC1(C)C,0.9 (inactive)
15,Cn1c(=O)c2c(ncn2CCO)n(C)c1=O,0.968 (inactive)
16,CN(C)/N=N/c1nc[nH]c1C(N)=O,0.938 (inactive) and 0.895 (inactive)
